Experimental data published in PubChem BioAssay (Tox21).
Records with an inconclusive call do not appear. The source made the active and inactive calls. Unless noted, the call rests on the fitted dose curve; in most records, active means well fitted curve in the direction sought with a large enough effect in the repeat runs; inconclusive means weak or mixed curves; inactive means no such curve, though single readings can be large; an effect the other way counts as inactive or inconclusive.

Experiments:
[1] = qHTS assay for small molecule agonists of the p53 signaling pathway (AID 651631; calls by dose curve; further: nearly all actives have a fitted effect of over 15% in size; further: potency means the concentration at half of the fitted maximal effect)
Procedure, shortened: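 Testing took place in human colorectal HCT-116 cells with stable p53RE-driven beta-lactamase. After 16 h of compound exposure at 37 °C, a FRET substrate was added and fluorescence recorded 2 h later.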

[2] = qHTS assay for small molecules that induce genotoxicity in human embryonic kidney cells expressing luciferase-tagged ATAD5 (AID 651632); further: nearly all actives have a fitted effect of over 15% in size
Procedure, shortened: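 A rise in luciferase signal from ATAD5-tagged HEK293T cells marks genetic stress. Cells were exposed to compounds for 16 hr at 37C, 5% CO2, then luciferase was quantified after a 30 min room-temperature incubation with Amplite.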

[3] = qHTS assay for small molecules that induce genotoxicity in human embryonic kidney cells expressing luciferase-tagged ATAD5 - cell viability (AID 651634; calls by dose curve; further: nearly all actives have a fitted effect of over 25% in size)
Procedure, shortened: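 Cytotoxicity counter-readout: after 15.5 hr compound treatment at 37C, live-cell protease activity in ATAD5-luciferase HEK293T cells measured by CellTiter-Fluor fluorescence, 30 min development at 37C.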

[4] = qHTS assay for small molecule disruptors of the mitochondrial membrane potential - cell viability (AID 720634; calls by dose curve;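 further: human HepG2 liver cancer cells; series mostly up to about 83 µM; nearly all actives have a fitted effect of over 20% in size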)
Procedure, shortened: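 Cytotoxicity was quantified from ATP content by CellTiter-Glo luminescence in the same wells as the MMP dye read-out. HepG2 (2,000 cells/well) were plated overnight and exposed to compounds for 1 hr at 37 C.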

[5] = qHTS assay to test for compound auto fluorescence at 590 nm (red) in HepG2 cells (AID 720674)
Procedure, shortened: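 Rose Bengal sodium served as the red fluorophore standard. HepG2 monolayers (overnight attachment, MEM with 10% FBS) were exposed to test compounds for 1 hr at 37 C and read at Ex 540/Em 590 nm.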

[6] = qHTS assay to test for compound auto fluorescence at 535 nm (green) in HepG2 cells (AID 720675)
[7] = qHTS assay to test for compound auto fluorescence at 460 nm (blue) in HEK293 cells (AID 720678)
Procedure, shortened: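 HEK293, 2,000 cells/well, 10% dialyzed FBS; attach 4-5 hr 37C; pin compound or DMSO; o/n 37C/5% CO2; fluorescence 405/460 nm; triamterene-equivalent units.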

[8] = qHTS assay to test for compound auto fluorescence at 590 nm (red) in HEK293 cells (AID 720679)
Procedure, shortened: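 Intensity at 540nm excitation and 590nm emission is reported as Rose Bengal sodium-equivalent autofluorescence. Measurements followed overnight exposure (37C, 5% CO2) of HEK293 cells, 2,000 per well, to 23 nL compound.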

[9] = qHTS assay for small molecule disruptors of the mitochondrial membrane potential (AID 720635); further: potency means the concentration at half of the fitted maximal effect
Procedure, shortened: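 HepG2 cells (2,000/well) attached overnight at 37C, then took compound for 1 hr at 37C, 5% CO2. Mito-MPS dye was added for 30 min; fluorescence was read at 490/535 nm (monomers) and 540/590 nm (aggregates).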

[10] = qHTS assay for small molecule agonists of the p53 signaling pathway - cell viability (AID 651633; calls by dose curve; further: series mostly up to about 83 µM; nearly all actives have a fitted effect of over 30% in size)
Procedure, shortened: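 p53RE-bla cells, seeded at 4,000 per well and rested 5 h at 37 C/5% CO2, received compounds in DMSO for 16 h at 37 C. CellTiter-Glo was then added, and luminescence was read after 30 min at room temperature to gauge cytotoxicity.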

Measured: Potency

O=CNC(N1CCN(C(NC=O)C(Cl)(Cl)Cl)CC1)C(Cl)(Cl)Cl (stereo unspecified)
not listed: [9] | [10]
inactive: all other assays above

COC(=O)C(c1ccccc1)C1CCCCN1 (stereo unspecified)
not listed: [10]
inactive: all other assays above

CCC(Cl)[N+](=O)[O-] (stereo unspecified)
not listed: [5] | [10]
inactive: all other assays above

CC1=C(C(=O)Nc2ccccc2)S(=O)(=O)CCO1
active: [1] 19.3 µM
not listed: [3] | [9] | [10]
inactive: all other assays above

COC(=O)c1c(C(F)F)nc(C(F)(F)F)c(C2=NCCS2)c1CC(C)C
inactive: [1] | [2] | [3] | [5] | [7] | [8]

c1cc[c]([Hg][c]2ccccc2)cc1
active: [1] 15.4 µM | [9] 15.4 µM
not listed: [2] | [10]
inactive: all other assays above

O=S(=O)(O)C(F)(F)C(F)(F)C(F)(F)C(F)(F)C(F)(F)C(F)(F)F
not listed: [9] | [10]
inactive: all other assays above

CCOP(=S)(Oc1cnc(C(C)(C)C)nc1)OC(C)C (stereo unspecified)
not listed: [9] | [10]
inactive: all other assays above

CCCSC(=O)Cl
not listed: [6] | [10]
inactive: all other assays above

CNCC(=O)c1ccc(O)c(O)c1
not listed: [2]
inactive: all other assays above

CSc1nc(N=[N+]=[N-])nc(NC(C)C)n1
not listed: [5] | [10]
inactive: all other assays above

CCNc1nc(NC(C)C)nc(OC)n1
not listed: [6] | [9] | [10]
inactive: all other assays above

O=[N+]([O-])c1ccc(CBr)cc1
not listed: [2] | [9]
inactive: all other assays above

CC1=NNC(=O)N(/N=C/c2cccnc2)C1
not listed: [10]
inactive: all other assays above
